{"source": "PubChem BioAssay (NCI)", "note": "Compounds without any hit were thinned out: in the full panel of roughly 83,000, 20% have a hit.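 The endpoint reported here, percent growth, reads 100 for growth as untreated, 0 for no net growth and -100 for all cells dead.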 Values without a mark were called inactive. Active and inactive are the calls of the source."}
{"system": "NCI-H522 lung", "experiment": "NCI-60 one-dose screen, 48 h (100 = growth as untreated, 0 = no growth, -100 = all killed)", "conditions": "10 µM unless noted", "procedure": "Growth inhibition of the NCI-H522 human Non-Small Cell Lung tumor cell line is measured as a screen for anti-cancer activity. Cells are grown in 96 well plates and exposed to the test compound for 48 hours. Compounds are tested at a single concentration, which is 10^-5 M for most compounds. The reported endpoint is percent growth (GI% or GIPRCNT), where numbers from 0 - 100% represent growth inhibition, and numbers from -100% - 0 represent cell death. For example, a value of 40 represents 60% growth inhibition. A value of 0 means no net growth occurred over the course of the experiment. A value of -40 indicates 40% of cells at the beginning of the experiment died by the end of the experiment. A value of -100 means all cells are dead at the end of the experiment.\nNCI-60 Human Tumor Cell Lines Screen was performed using the standard one-dose NCI protocol, which is described in more detail at https://dtp.cancer.gov/discovery_development/nci-60/default.htm.\nCompounds with GIPRCNT values below 10 were considered active. Activity score was based on GIPRCNT using the following formula: […]\nScore is 0 for GIPRCNT values of 100 or above, 50 for GIPRCNT values of 0, and 100 for GIPRCNT values of -100."}
{"compound": "CC(C)[N+](C)(CCOC(COc1ccccc1)COc1ccccc1)C(C)C", "growth": "68%"}
{"compound": "Cc1ccc2[nH]c(=O)cc(-n3nncc3COc3ccc(C=O)cc3)c2c1", "growth": "89.7%"}
{"compound": "Fc1ccc(C2CC(c3cccc(Nc4ccncc4)c3)=NN2c2ccc(Cl)cc2)cc1", "note": "(stereo not given)", "growth": "83.1%"}
{"compound": "CCC1(CC)NC(=O)c2c(c3ccc(Cl)c(Cl)c3n2C)C1C#N", "note": "(stereo not given)", "growth": "86.5%"}
{"compound": "Cc1c2c(cc[n+]1Cc1ccccc1)c1ccc(OCc3ccccc3)cc1n2Cc1ccccc1", "growth": "-47.1% (active)"}
{"compound": "CC(=O)OCC(=O)[C@@]1(O)CC[C@H]2[C@@H]3CC(=C(Br)Br)C4=CC(=O)CC[C@]4(C)[C@H]3C(=O)C[C@@]21C", "growth": "66.6%"}
{"compound": "Clc1ccc(N2N=C(c3cccc(Nc4ccncc4)c3)CC2c2ccc3c(c2)OCO3)cc1", "note": "(stereo not given)", "growth": "57.2%"}
{"compound": "Cc1cc2nc(-c3ccccc3)c(-c3ccccc3)nc2cc1C", "growth": "94.9%"}
{"compound": "CCc1c(Nc2ccc(C)cc2)nc(N)[nH]c1=O", "growth": "90.5%"}
{"compound": "CN1CCN(Cc2ccc(NC(=O)c3cncc(C#Cc4cnccc4C(F)(F)F)c3)cc2C(F)(F)F)CC1", "growth": "79.4%"}
{"compound": "CN(C)C(C(N)=O)c1ccc(Cl)cc1", "note": "(stereo not given)", "growth": "96.1%"}
{"compound": "COC(=O)CCCCCCCCC1(C)C=CC(C(C)O)=CC1", "note": "(stereo not given)", "growth": "89%"}
{"compound": "O=S(=O)(O)c1cc(O)c2c(N=Nc3ccc(Nc4ccccc4)c4c(S(=O)(=O)O)cccc34)cc(S(=O)(=O)O)cc2c1", "growth": "93.5%"}
{"compound": "CC(=O)OC1CCC2(C)C(CCC3C4CC=C(C(C)=O)C4(C)OC(=O)CC32)C1", "note": "(stereo not given)", "growth": "-81.1% (active)"}
{"compound": "O=C(c1ccccc1)N1N=C(c2ccc(-n3ccc(C(F)(F)F)n3)cc2)CC1c1ccc[nH]1", "note": "(stereo not given)", "growth": "76.5%"}
{"compound": "C/C(=C(/c1ccccc1)c1ccc(OCC(O)CN2CCOCC2)cc1)c1ccccc1", "note": "(stereo not given)", "growth": "73.3%"}
{"compound": "COc1ccc(C(=O)/C=C/c2cn(Cc3ccc(Cl)cc3)c3ccccc23)cc1", "growth": "26.5%"}
{"compound": "NC(=O)c1cccc(-c2cc(C(N)=O)ccc2Cl)c1", "growth": "23.4%"}
{"compound": "CCCOc1nc(SCCC)nc2c1cnn2-c1ccccc1", "growth": "3.95% (active)"}
{"compound": "Cc1cc(C)n(Nc2nc3ccccc3[nH]c2=O)c(=O)c1C#N", "growth": "93.3%"}
{"compound": "COc1ccc(-c2nc(SCC(C)C)nc(N/N=C(/C)c3ccc(OC)c(OC)c3)c2C#N)cc1", "growth": "80.8%"}
{"compound": "Cc1cc(NC(=O)c2cnc(N3CCN(CCOCCOCCOCCOCCC(=O)N[C@H](C(=O)N4C[C@H](O)C[C@H]4C(=O)N[C@@H](C)c4ccc(-c5scnc5C)cc4)C(C)(C)C)CC3)cn2)c2ncccc2c1", "growth": "-15.6% (active)"}
{"compound": "CCc1c(Nc2ccc(C)cc2)[nH]c(N)nc1=S", "growth": "96.9%"}
{"compound": "FC(F)(F)Oc1cccc(-c2cc(NCCCCCCNc3cc(-c4cccc(OC(F)(F)F)c4)nc4ccc(N5CCCC5)cc34)c3cc(N4CCCC4)ccc3n2)c1", "growth": "-49.5% (active)"}
{"compound": "COc1ccccc1/C=C1\\COc2ccc(-c3ccccc3)cc2C1=O", "growth": "51.9%"}
{"compound": "CC(=O)c1c[nH]c2ccc(-c3ccnc(Nc4ccc(NC(=O)c5cccc(F)c5)c(CN5CCOCC5)c4)n3)cc12", "growth": "0.424% (active)"}
{"compound": "CN(C)c1ccc(-c2c(C#N)c(N)n3nc(N)c(C#N)c3c2C#N)cc1", "growth": "82.7%"}
{"compound": "CCOC(=O)N1CCN(CCCCl)CC1", "growth": "95.4%"}
{"compound": "COC(=O)C(c1ccccc1)C(CC(=O)c1ccccc1)c1ccccc1", "note": "(stereo not given)", "growth": "61.9%"}
{"compound": "CC(=O)c1c[nH]c2ccc(-c3ccnc(Nc4ccc(NC(=O)C5CCCC5)c(CN5CCOCC5)c4)n3)cc12", "growth": "-17.9% (active)"}
{"compound": "CN(C)C(=O)c1cc2cnc(Nc3ccc(-c4csc5c(=O)cc(N6CCOCC6)oc45)cc3)nc2n1C1CCCC1", "growth": "-65.1% (active)"}
{"compound": "COc1cc(C2CC(c3cccc(Nc4ccncc4)c3)=NN2c2ccccc2)cc(OC)c1OC", "note": "(stereo not given)", "growth": "77.3%"}
{"compound": "CCCCCCCCOc1ccc(/C=N/Nc2cc(C)nc3ccc(Cl)cc23)cc1", "growth": "-56.7% (active)"}
{"compound": "CS(=O)(=O)OCCN(CCOS(C)(=O)=O)c1ccc(/C=N/Nc2ccc([N+](=O)[O-])cc2[N+](=O)[O-])cc1", "growth": "91.5%"}
{"compound": "Cn1c(COC(=O)NCCn2ccnc2)nc2c(N3CCOCC3)nc(-c3ccccc3)nc21", "growth": "-54.7% (active)"}
{"compound": "COc1cc2nc(-c3ccc(C(F)(F)F)cc3)cc(OCCCN3CCCCC3)c2cc1OC", "growth": "33.6%"}
{"compound": "CCOC(=O)N1CCc2c(sc3nc4nc[nH]n4c(=O)c23)C1", "growth": "85.2%"}
{"compound": "C=C(C)[C@H]1CC/C(C)=C/CC[C@]2(C)O[C@H]2CC/C(COC(=O)[C@@H](OC(C)=O)[C@H](NC(=O)c2ccccc2)c2ccccc2)=C\\[C@@H]1O", "growth": "59.5%"}
{"compound": "O=C(Nc1cccc(Cl)c1)Oc1c(Br)c(Br)c(Br)c(Br)c1Br", "growth": "58.8%"}
{"compound": "COc1ccc(-c2nc(N=Nc3c(O)[nH]c4ccccc34)nc(N3CCOCC3)c2C#N)cc1", "growth": "72.1%"}
